Measurements published in the supplement of paper PMC13380429.
Unmarked numbers belong to inactive results.

Tested on: Vero E6 infected with SARS-CoV-2
Assay: inhibition of SARS-CoV-2 cytopathic effect; higher = more antiviral protection, active = above 15
Details: 48 h

| Compound | inhibition of SARS-CoV-2 cytopathic effect (1 nM) [%] | inhibition of SARS-CoV-2 cytopathic effect (8.33 nM) [%] | inhibition of SARS-CoV-2 cytopathic effect (100 nM) [%] | inhibition of SARS-CoV-2 cytopathic effect (833.33 nM) [%] | inhibition of SARS-CoV-2 cytopathic effect (10000 nM) |
| --- | --- | --- | --- | --- | --- |
| Nc1ccc(S(=O)(=O)Nc2nccs2)cc1 [sulfathiazole] | 1.78 | 2.25 | 0.28 | 1.1 | -0.08% |
| Cc1coc2c1C(=O)C(=O)c1c-2ccc2c1CCCC2(C)C [tanshinone-IIA] | -0.65 | 2.92 | 0.8 | -7.33 | -6.78% |
| COC(=O)[C@H]1[C@H]2C[C@@H]3c4[nH]c5cc(OC)ccc5c4CCN3C[C@H]2C[C@@H](OC(=O)c2cc(OC)c(OC)c(OC)c2)[C@@H]1OC [reserpine] | 1.33 | 3.05 | 0.71 | 3.56 | 7.95% |
| C/C1=C/C[C@@H](/C(C)=C/c2csc(C)n2)OC(=O)C[C@H](O)C(C)(C)C(=O)[C@H](C)[C@@H](O)[C@@H](C)CCC1 [epothilone-D] | 2.13 | -0.55 | -1.83 | -0.53 | -1.4% |
| Cc1[nH]c(/C=C2\C(=O)Nc3ccc(S(=O)(=O)N(C)c4cccc(Cl)c4)cc32)c(C)c1C(=O)N1CCN(C)CC1 | 2.2 | 0.76 | -0.49 | 0.96 | -1.88% |
| O=c1cc(N2CCOCC2)oc2c(-c3cccc4c3sc3ccccc34)cccc12 | 1.01 | -0.44 | 0.05 | 8.27 | 36.8% (active) |
